According to PubChem BioAssay (EPA / NIEHS):
Active and inactive are the calls of the source. The calls were made as follows: active = hit-call score of the fitted dose curve at least 0.9, where 1 is the maximum; inactive = score below 0.9.

Key:
Conditions in all cases: mRNA level, 48 h; actives raise or lower the signal
[1] = read-out: Peroxisomal acyl-coenzyme A oxidase 1 (ACOX1) gene, ACOX1 (gene 51); assay: LTEA_HepaRG_ACOX1: Life Technologies and Expression Analysis (LTEA) Assay for Peroxisomal acyl-coenzyme A oxidase 1 (ACOX1) gene using HepaRG (AID 2283467)
Procedure, shortened: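 HepaRG, 48 h chemical exposure, 8-pt half-log series from 100 uM top, 0.5% DMSO vehicle, duplicates. Readout: ACOX1 mRNA by Fluidigm qRT-PCR, housekeeping-normalized; bidirectional fit vs DMSO baseline.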

[2] = read-out: Alkaline Phosphatase, Placental (ALPP) gene, ALPP (gene 250); assay: LTEA_HepaRG_ALPP: Life Technologies and Expression Analysis (LTEA) Assay for Alkaline Phosphatase, Placental (ALPP) gene using HepaRG (AID 2283468)
Procedure, shortened: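 HepaRG cells plated 48 h, then exposed in duplicate for 48 h in serum-free induction medium to 8-point half-log series from 100 uM in 0.5% DMSO. ALPP mRNA by TaqMan qRT-PCR, normalized to ACTB/GAPDH/POLR2A; bidirectional fit versus DMSO.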

[3] = read-out: Bcl-2 (BAD) gene, BAD (gene 572); assay: LTEA_HepaRG_BAD: Life Technologies and Expression Analysis (LTEA) Assay for Bcl-2 (BAD) gene using HepaRG (AID 2283469)
Procedure, shortened: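 HepaRG, 48 h exposure, 8-pt half-log curve from 100 uM in 0.5% DMSO, duplicates. Readout: TaqMan qRT-PCR for BAD mRNA, housekeeping-normalised (ACTB/GAPDH/POLR2A); gain or loss fitted against DMSO baseline.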

[4] = read-out: Bcl-2 (BAX) gene, BAX (gene 581); assay: LTEA_HepaRG_BAX: Life Technologies and Expression Analysis (LTEA) Assay for Bcl-2 (BAX) gene using HepaRG (AID 2283470)
Procedure, shortened: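 Cells were thawed, plated for 48 h, moved to serum-free induction medium and dosed for 48 h (highest concentration 100 uM, half-log steps, 0.5% DMSO). Total RNA was then analysed for BAX expression by qRT-PCR.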

[5] = read-out: adenosine kinase (ADK) gene, ADK (gene 132); assay: LTEA_HepaRG_ADK: Life Technologies and Expression Analysis (LTEA) Assay for adenosine kinase (ADK) gene using HepaRG (AID 2283471)
Procedure, shortened: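 Read-out is ADK transcript level measured by qRT-PCR and normalised to three housekeeping genes. Cells are human HepaRG, dosed for 48 h at up to 100 uM in 0.5% DMSO. Gain or loss of signal is fitted against DMSO controls.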

[6] = read-out: Alpha-fetoprotein (AFP) gene, AFP (gene 174); assay: LTEA_HepaRG_AFP: Life Technologies and Expression Analysis (LTEA) Assay for Alpha-fetoprotein (AFP) gene using HepaRG (AID 2283472)
Procedure, shortened: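 Chemicals were tested on differentiated HepaRG cells for 48 hours at eight concentrations up to 100 uM, with 0.5% DMSO as vehicle. AFP expression was then quantified by qRT-PCR and analyzed for gain or loss relative to DMSO.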

[7] = read-out: BCL2L11 (gene 10018); assay: LTEA_HepaRG_BCL2L11: Life Technologies and Expression Analysis (LTEA) Assay for Bcl-2 (BCL2L11) gene using HepaRG (AID 2283473)
Procedure, shortened: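 Differentiated human HepaRG cells were exposed 48 h in serum-free induction medium to eight half-log concentrations up to 100 uM in 0.5% DMSO, in duplicate. BCL2L11 mRNA was quantified by TaqMan qRT-PCR, normalized to ACTB, GAPDH and POLR2A; induction or repression fitted versus DMSO.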

[8] = read-out: Apolipoprotein A-V (APOA5) gene, APOA5 (gene 116519); assay: LTEA_HepaRG_APOA5: Life Technologies and Expression Analysis (LTEA) Assay for Apolipoprotein A-V (APOA5) gene using HepaRG (AID 2283474)
Procedure, shortened: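 Differentiated HepaRG cells in serum-free induction medium, exposed 48 h in duplicate to eight half-log concentrations topping at 100 uM (0.5% DMSO). APOA5 mRNA by Fluidigm TaqMan qRT-PCR, normalized to ACTB, GAPDH and POLR2A; bidirectional fit versus DMSO.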

[9] = read-out: Apoptosis regulator Bcl-2 (Homo sapiens) (UniProt P10415); assay: LTEA_HepaRG_BCL2: Life Technologies and Expression Analysis (LTEA) Assay for Bcl-2 gene using HepaRG (AID 2283475)
Procedure, shortened: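 Plated human HepaRG cells are exposed to test chemicals for 48 h across eight concentrations from 100 uM downward in half-log steps (0.5% DMSO). BCL2 expression is then measured by qRT-PCR with housekeeping normalisation and fitted bidirectionally against vehicle.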

[10] = read-out: Caspase-3 (Homo sapiens) (UniProt P42574); assay: LTEA_HepaRG_CASP3: Life Technologies and Expression Analysis (LTEA) Assay for cysteine-aspartic acid protease (CASP3) using HepaRG (AID 2283477)
Procedure, shortened: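 Differentiated HepaRG cells, plated 48 h, were treated in duplicate in serum-free induction medium for 48 h with eight half-log concentrations up to 100 uM in 0.5% DMSO. CASP3 mRNA measured by qRT-PCR, normalized to ACTB, GAPDH, POLR2A.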

[11] = read-out: Cytochrome P450 (CYP24A1), CYP24A1 (gene 1591); assay: LTEA_HepaRG_CYP24A1: Life Technologies and Expression Analysis (LTEA) Assay for Cytochrome P450 (CYP24A1) using HepaRG (AID 2283478)
Procedure, shortened: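 HepaRG cells plated 48 h, then exposed in duplicate in serum-free induction medium for 48 h to 8-point half-log series from 100 uM in 0.5% DMSO. CYP24A1 mRNA by Fluidigm qRT-PCR, normalized to ACTB, GAPDH, POLR2A; bidirectional fit versus DMSO.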

[12] = read-out: Cytochrome P450 (CYP1A2), CYP1A2 (gene 1544); assay: LTEA_HepaRG_CYP1A2: Life Technologies and Expression Analysis (LTEA) Assay for Cytochrome P450 (CYP1A2) using HepaRG (AID 2283479)
Procedure, shortened: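 Differentiated human HepaRG cells in serum-free induction medium exposed 48 hours in duplicate to 8 half-log concentrations from 100 uM, 0.5% DMSO. CYP1A2 mRNA quantified by qRT-PCR, normalized to ACTB, GAPDH and POLR2A; bidirectional fitting versus DMSO.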

[13] = read-out: cysteine-aspartic acid protease (CASP8), CASP8 (gene 841); assay: LTEA_HepaRG_CASP8: Life Technologies and Expression Analysis (LTEA) Assay for cysteine-aspartic acid protease (CASP8) using HepaRG (AID 2283480)
Procedure, shortened: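 qRT-PCR readout of CASP8 mRNA, normalized to three housekeeping genes, after 48 h chemical exposure of HepaRG cells; 8-point half-log series, top 100 uM, 0.5% DMSO vehicle. Bidirectional curve fitting against DMSO baseline.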

[14] = read-out: Cytochrome P450 2C19 (Homo sapiens) (UniProt P33261); assay: LTEA_HepaRG_CYP2C19: Life Technologies and Expression Analysis (LTEA) Assay for CYP2C19 using HepaRG (AID 2283482)
Procedure, shortened: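 Differentiated HepaRG cells in serum-free induction medium exposed 48 h in duplicate, 8 concentrations from 100 uM by half-log steps in 0.5% DMSO. CYP2C19 mRNA measured by TaqMan qRT-PCR, normalized to ACTB, GAPDH, POLR2A. Bidirectional fit versus DMSO.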

[15] = read-out: CYP2C8 (gene 1558); assay: LTEA_HepaRG_CYP2C8: Life Technologies and Expression Analysis (LTEA) Assay for CYP2C8 using HepaRG (AID 2283483)
Procedure, shortened: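 HepaRG (human liver line), 48 h chemical exposure, 8-pt half-log series from 100 uM, 0.5% DMSO vehicle. Readout: CYP2C8 transcript by qRT-PCR, housekeeping-normalized. Bidirectional fit vs DMSO baseline.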

[16] = read-out: CYP2E1 (gene 1571); assay: LTEA_HepaRG_CYP2E1: Life Technologies and Expression Analysis (LTEA) Assay for CYP2E1 using HepaRG (AID 2283485)
Procedure, shortened: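 Readout is qRT-PCR of CYP2E1 mRNA, normalized to three housekeeping genes and fitted bidirectionally against 0.5% DMSO. HepaRG cells were dosed 48 h at eight concentrations, highest 100 uM with half-log dilutions.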

[17] = read-out: CYP4A11 (gene 1579); assay: LTEA_HepaRG_CYP4A11: Life Technologies and Expression Analysis (LTEA) Assay for CYP4A11 using HepaRG (AID 2283486)
Procedure, shortened: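 Differentiated HepaRG cells, 48 h after plating, exposed in duplicate for 48 h to 8 half-log concentrations up to 100 uM in 0.5% DMSO in serum-free induction medium. CYP4A11 mRNA measured by TaqMan qRT-PCR, normalized to ACTB, GAPDH and POLR2A.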

[18] = read-out: Cytochrome P450 (CYP2B6), CYP2B6 (gene 1555); assay: LTEA_HepaRG_CYP2B6: Life Technologies and Expression Analysis (LTEA) Assay for Cytochrome P450 (CYP2B6) using HepaRG (AID 2283481)
Procedure, shortened: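 Differentiated human HepaRG cells in serum-free induction medium, dosed in duplicate for 48 h over 8 half-log concentrations topping at 100 uM (0.5% DMSO). CYP2B6 mRNA measured by TaqMan qRT-PCR, normalized to ACTB, GAPDH, POLR2A; bidirectional fit versus DMSO.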

[19] = read-out: CYP2C9 (gene 1559); assay: LTEA_HepaRG_CYP2C9: Life Technologies and Expression Analysis (LTEA) Assay for CYP2C9 using HepaRG (AID 2283484)
Procedure, shortened: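 HepaRG, 48 h dosing, 8-pt half-log series, top 100 uM, 0.5% DMSO vehicle. Read-out: CYP2C9 transcript by TaqMan qRT-PCR, housekeeping-normalized (ACTB/GAPDH/POLR2A). Gain or loss fitted vs DMSO baseline.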

[20] = read-out: Bcl-2 (BID) gene, BID (gene 637); assay: LTEA_HepaRG_BID: Life Technologies and Expression Analysis (LTEA) Assay for Bcl-2 (BID) gene using HepaRG (AID 2283476)
Procedure, shortened: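 Cells are plated, cultured 48 h, switched to serum-free induction medium, then dosed 48 h (100 uM top, half-log steps, 0.5% DMSO). RNA is isolated and BID expression read by qRT-PCR.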

Measured: AC50

Chain of Caspase-3 (Homo sapiens) (P42574 whole entry, looked up): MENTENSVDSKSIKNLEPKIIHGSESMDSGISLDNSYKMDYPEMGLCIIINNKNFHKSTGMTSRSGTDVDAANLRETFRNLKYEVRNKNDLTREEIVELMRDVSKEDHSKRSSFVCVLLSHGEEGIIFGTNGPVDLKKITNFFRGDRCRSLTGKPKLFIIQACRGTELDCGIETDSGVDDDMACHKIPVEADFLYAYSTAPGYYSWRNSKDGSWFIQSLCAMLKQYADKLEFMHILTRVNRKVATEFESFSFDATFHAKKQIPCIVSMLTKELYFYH
Chain of Cytochrome P450 2C19 (Homo sapiens) (P33261 whole entry, looked up): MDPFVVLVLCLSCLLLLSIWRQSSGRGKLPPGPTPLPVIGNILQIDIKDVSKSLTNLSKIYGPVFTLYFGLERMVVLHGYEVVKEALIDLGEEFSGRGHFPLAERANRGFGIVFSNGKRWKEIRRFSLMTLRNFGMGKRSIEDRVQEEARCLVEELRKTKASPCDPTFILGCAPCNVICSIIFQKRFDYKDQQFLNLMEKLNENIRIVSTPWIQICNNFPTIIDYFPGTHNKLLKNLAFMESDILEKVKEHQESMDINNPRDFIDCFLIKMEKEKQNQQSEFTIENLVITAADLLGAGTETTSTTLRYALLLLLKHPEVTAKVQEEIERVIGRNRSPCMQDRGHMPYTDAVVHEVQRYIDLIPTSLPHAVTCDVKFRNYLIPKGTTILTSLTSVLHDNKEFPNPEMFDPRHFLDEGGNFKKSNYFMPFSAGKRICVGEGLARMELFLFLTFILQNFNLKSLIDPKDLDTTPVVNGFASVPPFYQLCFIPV
Chain of Apoptosis regulator Bcl-2 (Homo sapiens) (P10415 whole entry, looked up): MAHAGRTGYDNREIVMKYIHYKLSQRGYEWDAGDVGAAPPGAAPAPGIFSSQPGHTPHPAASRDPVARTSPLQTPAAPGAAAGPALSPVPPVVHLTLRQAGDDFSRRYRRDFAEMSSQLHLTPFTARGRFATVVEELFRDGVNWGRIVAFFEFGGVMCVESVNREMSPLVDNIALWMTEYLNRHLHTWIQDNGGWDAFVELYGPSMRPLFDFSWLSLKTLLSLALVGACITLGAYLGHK

CN1CCCC1=O
active: [12] 31.5 µM
not listed: [18] | [19] | [20]
inactive: all other assays above

CC(=O)C(C)=CC1C(C)=CCCC1(C)C (stereo unspecified)
not listed: [11] | [20]
inactive: all other assays above

CCc1c(C(=O)NN2CCCCC2)nn(-c2ccc(Cl)cc2Cl)c1-c1ccc(Br)cc1
inactive: [3] | [5] | [13]
active: [1] 32.3 µM | [2] 12.3 µM | [4] 27.3 µM | [6] 25.1 µM | [7] 7.59 µM | [8] 42 µM | [9] 20 µM | [10] 50 µM | [12] 91.8 µM | [18] 30 µM | [14] 34.6 µM | [15] 23.6 µM | [19] 30.4 µM | [16] 22.4 µM | [17] 15.9 µM

Cc1nc(-c2ccc3c(c2)CCN(CCC2CCC(NC(=O)/C=C/c4ccc(F)cc4)CC2)CC3)no1 (stereo unspecified)
not listed: [2] | [18]
inactive: all other assays above
